Data published in PubChem BioAssay (Tox21).
A number with no mark means an inactive call. Records with an inconclusive call do not appear. Where a call stands in place of a potency, no number is given. Activity calls are given as the source filed them. Unless noted, calls follow the shape of the dose curve; as a rule, active = well fitted curve in the direction sought with a large enough effect in the repeat runs; inconclusive = weak or mixed curves; inactive = no such curve, though single readings can be large; an effect the other way counts as inactive or inconclusive.

Experiments:
[1] = qHTS assay to identify small molecule antagonists of the glucocorticoid receptor (GR) signaling pathway - cell viability counter screen (AID 720693); also: nearly all actives have a fitted effect of over 55% in size
[2] = qHTS assay for identifying genotoxic compounds that show differential cytotoxicity against isogenic chicken DT40 cell lines with known DNA damage response pathways - Rev3 mutant cell line (AID 743014); also: nearly all actives have a fitted effect of over 55% in size; also: potency is read from the fitted curve at half-maximal effect
[3] = qHTS assay for identifying genotoxic compounds that show differential cytotoxicity against isogenic chicken DT40 cell lines with known DNA damage response pathways - Rad54/Ku70 mutant cell line (AID 743015); also: nearly all actives have a fitted effect of over 60% in size; also: potency is read from the fitted curve at half-maximal effect
[4] = qHTS assay to identify small molecule antagonists of the androgen receptor (AR) signaling pathway - cell viability counter screen (AID 743033; also: nearly all actives have a fitted effect of over 45% in size)
[5] = qHTS assay to identify small molecule antagonists of the androgen receptor (AR) signaling pathway using the MDA cell line - cell viability counter screen (AID 743041; also: nearly all actives have a fitted effect of over 45% in size; also: potency is read from the fitted curve at half-maximal effect)
Method in brief: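 In this qHTS counter assay, fluorescence intensity after CellTiter-Fluor addition indicated viability of MDA-kb2 AR-luc cells given compounds and R1881 for 16 h at 37C.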

[6] = qHTS assay to identify small molecule antagonists of the thyroid receptor (TR) signaling pathway - cell viability counter screen (AID 743064); also: nearly all actives have a fitted effect of over 50% in size; also: potency is read from the fitted curve at half-maximal effect
Method in brief: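 Counter screen for cytotoxicity: compound plus T3 (1 nM final) on GH3.TRE-Luc cells, 23.5 h at 37 °C, then fluorescence viability readout with CellTiter-Fluor.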

[7] = qHTS assay to identify small molecule antagonists of the thyroid receptor (TR) signaling pathway (AID 743065); also: series mostly up to about 70 µM; nearly all actives have a fitted effect of over 55% in size
Method in brief: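 GH3.TRE-Luc rat pituitary cells carrying two TR response elements driving luciferase were plated for 4 h, given compound plus 1 nM T3 (final), and incubated 23.5 h at 37 C. ONE-Glo luminescence measured reporter inhibition; CellTiter-Fluor fluorescence tracked cytotoxicity.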

[8] = test system: thyroid hormone receptor (rat, GH3 cells); assay: qHTS assay to identify small molecule agonists of the thyroid receptor (TR) signaling pathway (AID 743066; calls by dose curve)
[9] = target: Estrogen receptor (Homo sapiens) (UniProt P03372); assay: qHTS assay to identify small molecule antagonists of the estrogen receptor alpha (ER-alpha) signaling pathway (AID 743069; active = well fitted curve in the direction sought with a large enough effect in the signal ratio in the repeat runs, not every such curve was filed as active; the % refers to the signal ratio)
Method in brief: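 A 17beta-estradiol challenge was applied right after compound transfer to ER-alpha-UAS-bla HEK293 cells previously kept in charcoal-stripped serum. Plates stood 18 hr at 37C and 5% CO2; fluorescence was read following 2 hr FRET substrate loading at room temperature.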

[10] = qHTS assay to identify small molecule antagonists of the estrogen receptor alpha (ER-alpha) signaling pathway - cell viability counter screen (AID 743074; calls by dose curve;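 also: HEK293 cells carrying ER-alpha-UAS-bla reporter stimulated with 17beta-estradiol; nearly all actives have a fitted effect of over 45% in size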)
[11] = target: Estrogen receptor (Homo sapiens) (UniProt P03372); assay: qHTS assay to identify small molecule agonists of the estrogen receptor alpha (ER-alpha) signaling pathway (AID 743075; calls by dose curve;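 also: HEK293 GripTite cells with ER-alpha and UAS-driven beta-lactamase reporter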)
[12] = target: Estrogen receptor (Homo sapiens) (UniProt P03372); assay: qHTS assay to identify small molecule agonists of the estrogen receptor alpha (ER-alpha) signaling pathway using the BG1 cell line (AID 743079); also: nearly all actives have a fitted effect of over 20% in size; also: potency is read from the fitted curve at half-maximal effect
[13] = qHTS assay to identify small molecule antagonists of the estrogen receptor alpha (ER-alpha) signaling pathway using the BG1 cell line (AID 743080; calls by dose curve;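 also: BG1 cells stimulated with 17beta-estradiol alongside compound; series mostly up to about 70 µM; nearly all actives have a fitted effect of over 25% in size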)
Method in brief: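 Luciferase inhibition measured with ONE-Glo after 30 min at RT in BG1Luc4E2 cells given test compounds and 17beta-estradiol for 21.5 h at 37 C; CellTiter-Fluor viability read in the same wells beforehand.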

[14] = qHTS assay to identify small molecule antagonists of the estrogen receptor alpha (ER-alpha) signaling pathway using the BG1 cell line - cell viability counter screen (AID 743081);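 also: compound given together with 17beta-estradiol as the ER stimulus; nearly all actives have a fitted effect of over 45% in size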; also: potency is read from the fitted curve at half-maximal effect
Aromatase (Homo sapiens) = Aromatase (Homo sapiens) (UniProt P11511); assay: qHTS assay to identify aromatase inhibitors (AID 743083); also: series mostly up to about 70 µM; nearly all actives have a fitted effect of over 55% in size
[15] = target: Androgen receptor (Homo sapiens) (UniProt P10275); assay: qHTS assay to identify small molecule antagonists of the androgen receptor (AR) signaling pathway (AID 743035; active = well fitted inhibition curve with a large enough effect in the signal ratio in the repeat runs, not every such curve was filed as active; the % refers to the signal ratio)
Method in brief: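 Steps: seed AR-UAS-bla GripTite HEK293 cells, incubate 4 h at 37C; pin in test compound, then add agonist R1881; incubate 16 h at 37C; add LiveBLAzer B/G FRET substrate, 2 h at room temperature; read fluorescence.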

[16] = target: Androgen receptor (Homo sapiens) (UniProt P10275); assay: qHTS assay to identify small molecule agonists of the androgen receptor (AR) signaling pathway (AID 743036; active = well fitted activation curve with a large enough effect in the signal ratio in the repeat runs, with a control signal flat, not every such curve was filed as active; the % refers to the signal ratio)
Method in brief: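 In this Tox21 qHTS, 2,000 HEK293 AR-bla cells per well were incubated with compounds for 16 h at 37C and 5% CO2. Fluorescence intensity was recorded 2 h after adding LiveBLAzer B/G FRET substrate at room temperature.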

[17] = target: Androgen receptor (Homo sapiens) (UniProt P10275); assay: qHTS assay to identify small molecule agonists of the androgen receptor (AR) signaling pathway using the MDA cell line (AID 743040; also: nearly all actives have a fitted effect of over 20% in size)
Method in brief: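 Cell-based luciferase reporter: MDA-kb2, MMTV promoter (AR + GR response elements). 16 h compound exposure at 37C; ONE-Glo, 30 min RT, luminescence.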

[18] = target: Androgen receptor (Homo sapiens) (UniProt P10275); assay: qHTS assay to identify small molecule antagonists of the androgen receptor (AR) signaling pathway using the MDA cell line (AID 743042; also: nearly all actives have a fitted effect of over 55% in size)
Method in brief: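 MDA-kb2 cells (human breast carcinoma, stably carrying an MMTV-luciferase reporter responsive to AR and GR) were plated at 3,000 cells/well and preincubated 5 hr at 37C, then given compound plus R1881 agonist for 16 h. ONE-Glo luminescence was read.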

[19] = qHTS assay for identifying genotoxic compounds that show differential cytotoxicity against isogenic chicken DT40 cell lines with known DNA damage response pathways - wild type cell line (AID 743012); also: nearly all actives have a fitted effect of over 60% in size; also: potency is read from the fitted curve at half-maximal effect
Method in brief: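 Cytotoxicity in repair-proficient parental chicken DT40 cells serves as the comparator for Rad54/Ku70- and Rev3-deficient lines. Cells were exposed to compounds for 40 h at 37 C/5% CO2, and ATP-based luminescence (CellTiter-Glo) measured viability.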

Chain of Aromatase (Homo sapiens) (P11511 whole entry, looked up): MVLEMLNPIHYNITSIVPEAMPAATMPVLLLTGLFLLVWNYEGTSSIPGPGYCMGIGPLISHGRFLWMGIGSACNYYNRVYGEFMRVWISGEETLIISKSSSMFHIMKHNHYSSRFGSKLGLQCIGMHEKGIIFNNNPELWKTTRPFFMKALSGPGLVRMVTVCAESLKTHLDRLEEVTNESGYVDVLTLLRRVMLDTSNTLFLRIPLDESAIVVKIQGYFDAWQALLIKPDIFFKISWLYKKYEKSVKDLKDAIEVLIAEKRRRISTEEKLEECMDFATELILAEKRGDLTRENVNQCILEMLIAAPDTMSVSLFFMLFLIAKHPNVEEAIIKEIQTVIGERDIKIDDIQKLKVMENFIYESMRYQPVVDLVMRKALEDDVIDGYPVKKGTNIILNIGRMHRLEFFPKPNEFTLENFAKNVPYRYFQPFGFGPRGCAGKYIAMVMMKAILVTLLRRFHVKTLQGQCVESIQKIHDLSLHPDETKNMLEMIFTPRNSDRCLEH
Chain of Androgen receptor (Homo sapiens) (P10275 whole entry, looked up): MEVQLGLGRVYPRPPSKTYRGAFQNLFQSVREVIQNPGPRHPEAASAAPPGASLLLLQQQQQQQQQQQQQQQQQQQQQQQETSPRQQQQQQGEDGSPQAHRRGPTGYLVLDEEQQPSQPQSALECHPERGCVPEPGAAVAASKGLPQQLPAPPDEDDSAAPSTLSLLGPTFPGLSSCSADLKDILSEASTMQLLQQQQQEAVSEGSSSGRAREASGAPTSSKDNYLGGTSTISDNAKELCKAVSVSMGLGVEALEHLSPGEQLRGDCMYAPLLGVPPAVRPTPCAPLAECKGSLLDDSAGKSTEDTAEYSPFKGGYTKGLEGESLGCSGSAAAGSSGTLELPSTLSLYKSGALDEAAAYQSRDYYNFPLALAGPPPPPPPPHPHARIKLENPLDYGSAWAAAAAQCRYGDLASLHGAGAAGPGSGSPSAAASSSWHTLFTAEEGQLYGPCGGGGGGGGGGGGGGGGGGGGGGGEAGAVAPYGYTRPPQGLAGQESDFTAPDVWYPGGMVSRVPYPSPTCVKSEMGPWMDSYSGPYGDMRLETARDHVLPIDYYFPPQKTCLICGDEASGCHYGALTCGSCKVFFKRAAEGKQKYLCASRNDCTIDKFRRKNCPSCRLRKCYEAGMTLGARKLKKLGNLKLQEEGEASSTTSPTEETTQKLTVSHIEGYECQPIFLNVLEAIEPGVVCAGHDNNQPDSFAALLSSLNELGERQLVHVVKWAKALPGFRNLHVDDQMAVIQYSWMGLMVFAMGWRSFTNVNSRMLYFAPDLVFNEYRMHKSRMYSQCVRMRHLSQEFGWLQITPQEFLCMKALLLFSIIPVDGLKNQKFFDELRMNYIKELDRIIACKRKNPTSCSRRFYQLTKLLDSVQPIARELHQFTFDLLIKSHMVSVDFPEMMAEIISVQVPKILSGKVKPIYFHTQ
Chain of Estrogen receptor (Homo sapiens) (P03372 whole entry, looked up): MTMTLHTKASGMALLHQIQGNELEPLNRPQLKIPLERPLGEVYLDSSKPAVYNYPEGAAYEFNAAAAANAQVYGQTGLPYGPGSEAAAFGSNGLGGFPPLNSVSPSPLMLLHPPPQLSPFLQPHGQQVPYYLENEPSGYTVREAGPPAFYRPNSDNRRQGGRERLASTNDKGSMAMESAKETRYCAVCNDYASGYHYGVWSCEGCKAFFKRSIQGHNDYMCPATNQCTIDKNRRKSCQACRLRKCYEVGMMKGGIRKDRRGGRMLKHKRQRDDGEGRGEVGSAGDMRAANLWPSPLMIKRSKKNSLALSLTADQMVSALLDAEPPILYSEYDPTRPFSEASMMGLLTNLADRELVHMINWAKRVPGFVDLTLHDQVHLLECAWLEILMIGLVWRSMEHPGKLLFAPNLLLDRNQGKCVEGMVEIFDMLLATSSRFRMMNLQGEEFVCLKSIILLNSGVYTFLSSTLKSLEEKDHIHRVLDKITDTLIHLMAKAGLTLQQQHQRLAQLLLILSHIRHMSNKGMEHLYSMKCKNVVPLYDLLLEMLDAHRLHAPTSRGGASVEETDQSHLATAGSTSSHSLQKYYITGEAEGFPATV

SMILES	Potency [1]	Potency [2]	Potency [3]	Potency [4]	Potency [5]	Potency [6]	Potency [7]	outcome [8]	Potency [9]	outcome [10]	Potency [11]	Potency [12]	Potency [13]	Potency [14]	Potency (Aromatase (Homo sapiens))	Potency [15]	outcome [16]	outcome [17]	Potency [18]	Potency [19]
CCCCCCCCCCCCSCCOCCO	inactive	inactive	inactive	inactive	inactive	inactive	inactive	inactive	inactive	inactive	inactive	inactive	inactive	inactive	inactive	–	–	–	–	–
CC(C)NC(=O)c1ccccc1N	inactive	inactive	inactive	inactive	–	inactive	inactive	inactive	inactive	inactive	inactive	inactive	inactive	inactive	inactive	–	–	–	–	–
Cc1c(N=C=O)cccc1N=C=O	inactive	inactive	inactive	inactive	inactive	inactive	inactive	inactive	inactive	inactive	inactive	inactive	inactive	inactive	inactive	inactive	inactive	inactive	inactive	–
CCCCCCCCS	inactive	inactive	inactive	inactive	–	–	inactive	inactive	–	–	inactive	inactive	inactive	inactive	inactive	–	–	–	–	–
COC(=O)/C=C/C(C)=C\C=C\C(C)=C\C=C\C=C(C)\C=C\C=C(C)\C=C\C(=O)O	inactive	54.5 µM (active)	–	inactive	–	inactive	inactive	inactive	inactive	inactive	inactive	–	–	inactive	inactive	inactive	inactive	inactive	inactive	–
CCOC(=O)CC(O)(CC(=O)OCC)C(=O)OCC	inactive	–	–	inactive	inactive	–	inactive	inactive	–	inactive	inactive	inactive	inactive	inactive	inactive	–	–	–	–	inactive
O=C(c1ccc(Cl)cc1)c1ccc(Cl)cc1	inactive	inactive	inactive	inactive	–	inactive	inactive	inactive	inactive	inactive	inactive	inactive	inactive	inactive	inactive	inactive	inactive	inactive	inactive	–
CC(C)(C)NCC(O)COc1ccc(NC(=O)NC2CCCCC2)cc1 (centres undefined)	inactive	–	26.6 µM (active)	inactive	inactive	–	–	inactive	–	inactive	inactive	–	–	inactive	inactive	–	–	–	–	29.8 µM (active)
COC(=O)Cc1cccc2ccccc12	inactive	54.5 µM (active)	–	inactive	inactive	–	–	–	–	inactive	inactive	inactive	inactive	inactive	inactive	–	inactive	inactive	inactive	–
O=C(O)c1ccccc1-n1cc(C(=O)O)c(=O)c2cc(Nc3c(F)cc(F)cc3Cl)c(Cl)cc21	inactive	inactive	inactive	inactive	inactive	inactive	inactive	inactive	inactive	inactive	inactive	inactive	inactive	inactive	inactive	–	–	–	–	–
Cc1nc(C)c(C)nc1C	inactive	inactive	–	inactive	inactive	inactive	inactive	inactive	inactive	inactive	inactive	inactive	inactive	inactive	inactive	inactive	inactive	inactive	inactive	–
COC(=O)c1cc(Cl)ccc1[N+](=O)[O-]	inactive	–	inactive	inactive	inactive	inactive	inactive	–	inactive	inactive	inactive	inactive	inactive	inactive	inactive	–	–	–	–	inactive
C=CC(=O)NC(C)(C)C	inactive	inactive	inactive	inactive	inactive	inactive	inactive	inactive	inactive	inactive	inactive	inactive	inactive	inactive	inactive	–	–	–	–	–
C=CC(C)(O)CC/C=C(/C)CCC=C(C)C (centres undefined)	inactive	54.5 µM (active)	61.1 µM (active)	inactive	inactive	inactive	inactive	inactive	–	inactive	–	–	–	inactive	–	–	–	–	–	–
CCc1c(C)[nH]c2c1C(=O)C(CN1CCOCC1)CC2 (centres undefined)	inactive	inactive	inactive	inactive	–	inactive	inactive	inactive	–	inactive	–	–	–	inactive	–	–	–	–	–	–
c1ccc(-c2ccc(-c3ccccc3)cc2)cc1	inactive	inactive	inactive	inactive	inactive	inactive	inactive	inactive	inactive	inactive	inactive	0.791 µM (active)	–	inactive	–	–	–	–	–	–

SMILES	Potency [1]	Potency [2]	Potency [3]	Potency [4]	Potency [5]	Potency [6]	Potency [7]	outcome [8]	Potency [9]	outcome [10]	Potency [11]	Potency [12]	Potency [13]	Potency [14]	Potency (Aromatase (Homo sapiens))	Potency [15]	outcome [16]	outcome [17]	Potency [18]	Potency [19]
COc1cc(C)c(Cc2cnc(N)nc2N)cc1OC	inactive	–	26.6 µM (active)	inactive	inactive	–	–	–	inactive	inactive	inactive	inactive	inactive	inactive	inactive	–	–	–	–	26.6 µM (active)
Sc1nc(S)nc(S)n1	inactive	inactive	inactive	inactive	–	inactive	inactive	inactive	–	inactive	–	–	–	inactive	inactive	–	–	–	–	–
O=C(O)c1cc(C(=O)O)c(C(=O)O)cc1C(=O)O	inactive	inactive	inactive	inactive	inactive	inactive	inactive	inactive	–	inactive	inactive	inactive	inactive	inactive	inactive	inactive	inactive	inactive	inactive	–
CCC(CC)C(=O)O	inactive	inactive	inactive	inactive	inactive	inactive	inactive	inactive	–	inactive	inactive	inactive	inactive	inactive	inactive	–	–	–	–	–
CCCCCCC/C=C/C=O	inactive	inactive	43.3 µM (active)	inactive	inactive	inactive	–	inactive	–	inactive	inactive	inactive	inactive	inactive	inactive	–	–	–	–	–
CC(C)C/C=C(\C=O)c1ccccc1	inactive	–	–	inactive	inactive	–	inactive	inactive	inactive	inactive	inactive	61.1 µM (active)	inactive	inactive	inactive	–	–	–	–	inactive
OCCOc1cccc(OCCO)c1	inactive	–	–	inactive	inactive	inactive	inactive	inactive	–	inactive	–	–	–	inactive	inactive	–	–	–	–	inactive
CC(CN=Cc1ccccc1O)N=Cc1ccccc1O (centres undefined)	inactive	–	inactive	inactive	inactive	inactive	inactive	inactive	–	inactive	–	–	–	inactive	inactive	–	–	–	–	inactive
C=CC(O)CCCCC (centres undefined)	inactive	inactive	inactive	inactive	–	inactive	inactive	inactive	–	inactive	–	–	–	inactive	inactive	–	–	–	–	–
O=C1c2ccccc2C(=O)C1c1ccc2cc(S(=O)(=O)O)cc(S(=O)(=O)O)c2n1	inactive	–	–	inactive	52.5 µM (active)	33.1 µM (active)	inactive	inactive	inactive	inactive	inactive	inactive	inactive	52.5 µM (active)	inactive	–	–	–	–	inactive
CC(C)Oc1ccccc1O	inactive	inactive	inactive	inactive	–	inactive	inactive	inactive	–	inactive	inactive	inactive	inactive	inactive	inactive	–	–	–	–	–
[O-][n+]1ccc(Cl)cc1	inactive	inactive	inactive	inactive	inactive	inactive	inactive	inactive	–	inactive	–	–	–	inactive	–	–	–	–	–	–
c1ccc(CN(Cc2ccccc2)Cc2ccccc2)cc1	inactive	–	inactive	inactive	inactive	inactive	inactive	inactive	–	inactive	–	–	–	inactive	inactive	–	–	–	–	inactive
O=C1c2ccccc2C(=O)C1c1ccc2ccccc2n1	inactive	inactive	1.91 µM (active)	inactive	inactive	inactive	inactive	inactive	inactive	inactive	inactive	–	–	–	inactive	–	–	–	–	–
CC/C=C\CCO	inactive	inactive	inactive	inactive	inactive	inactive	inactive	inactive	–	inactive	–	–	–	inactive	–	–	–	–	–	–
CCc1ccc2c(c1)C(=O)c1ccccc1C2=O	inactive	–	inactive	inactive	–	inactive	inactive	inactive	–	inactive	inactive	27.3 µM (active)	–	inactive	inactive	–	–	–	–	inactive
